Bioassay records deposited in PubChem by National Center for Advancing Translational Sciences (NCATS).
RORgamma inh = ROR gamma (mouse) transcription inhibition. Potency, µM (series often up to 53.6 µM), without a hit: top-dose activity change, negative = inhibition, most hits filed as inhibitors. Drosophila S2 Gal4-RORgamma UAS-luciferase reporter, 20 h. 310,000 tested, 5.4% active. P51450; further: nearly all actives have a fitted effect of over 60% in size
Target sequence (P51450 whole entry, looked up, the tested form may be a part): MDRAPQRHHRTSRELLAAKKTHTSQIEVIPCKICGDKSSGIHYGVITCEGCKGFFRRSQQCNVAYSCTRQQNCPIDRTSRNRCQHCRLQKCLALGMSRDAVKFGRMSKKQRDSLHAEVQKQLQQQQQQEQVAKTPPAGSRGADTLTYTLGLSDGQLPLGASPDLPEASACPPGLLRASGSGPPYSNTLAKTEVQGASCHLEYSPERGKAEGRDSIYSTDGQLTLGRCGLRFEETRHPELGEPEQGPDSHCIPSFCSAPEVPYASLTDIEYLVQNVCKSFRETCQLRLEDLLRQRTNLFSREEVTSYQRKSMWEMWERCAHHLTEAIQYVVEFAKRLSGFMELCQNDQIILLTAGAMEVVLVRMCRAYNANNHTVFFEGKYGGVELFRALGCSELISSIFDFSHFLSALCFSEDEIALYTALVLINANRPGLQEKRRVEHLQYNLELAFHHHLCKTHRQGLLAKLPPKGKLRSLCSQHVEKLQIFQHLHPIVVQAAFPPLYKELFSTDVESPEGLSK
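Drosophila Schneider cells stably carrying a metallothionein-driven Gal4 DBD–ROR gamma fusion and a UAS-Photinus luciferase reporter were exposed to compound for 1 hr, then induced with copper sulfate (700 uM final) for 20 hr at ambient temperature before luminescence reading.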
KinaseGlo FLuc = counter-screen: inhibitors of Kinase-Glo firefly luciferase | Q27757 | Kinase-Glo luciferase, ATP luminescence, 8 min | Potency, µM (series often up to 38.3 µM), without a hit: at the top dose activity change, negative = inhibition, hits mostly inhibitors | 200,000 tested, 0.28% active; further: nearly all actives have a fitted effect of over 60% in size
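Luminescence was the read-out, taken after 8-minute incubation at ambient temperature. Luciferase turned over luciferin with 10 uM ATP in imidazole pH 7.2 buffer containing KCl, MgCl2, Tween 20 and BSA.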
VP16 counter = inhibits Gal4-VP16 luciferase reporter, ROR gamma counter-screen. Potency, µM (highest dose often 53.6 µM), for the others: at the highest dose activity, negative = inhibition, actives largely listed as inhibitors. 310,000 tested, 3.5% active. AID 2546. Drosophila S2 Gal4-VP16 UAS-luciferase, luminescence, 20 h;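 further: Gal4-VP16 expression switched on by copper sulfate through the metallothionein promoter; nearly all actives have a fitted effect of over 50% in size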
Numbers without * were called inactive; ? = inconclusive; . = no result given; [ ] = another dose, or the depositor's remark. This is a sample that favours compounds with a hit; in the whole collection about 6.4% have one here. The call rests on the fitted dose curve; in most records, active means well fitted curve in the direction sought with a large enough effect; inconclusive means small, poorly fitted or top-dose-only effect, or another doubt; inactive means no such curve, though single readings can be large; an effect the other way counts as inactive or inconclusive. On the % scale 0 is the no-effect control and ±100 the full control effect; potency means the concentration at half of the fitted maximal effect.

SMILES | RORgamma inh | KinaseGlo FLuc | VP16 counter
CCN(CC)S(=O)(=O)c1cccc(N=Nc2c(O)c3ccccc3oc2=O)c1 | 0% | . | 4%
O=C(NC(NC(=S)Nc1cccc(C(=O)O)c1)C(Cl)(Cl)Cl)OCc1ccccc1 (stereo not given) | 13% | 0% | -2%
COc1ccccc1C(=O)NC(=S)Nc1cccnc1Cl | 10µM* | . | ?
COc1ccccc1/C=N/NC(=O)c1ccc(Br)cc1 | 13µM* | 0% | -9%
CCOc1ccc(NC(=S)N(CCc2c(C)[nH]c3ccc(C)cc23)Cc2ccco2)cc1 | ? | 0% | ?
O=C(CCCOc1ccc(Cl)cc1Cl)Nc1ccccc1C(=O)O | 8% | . | -12%
N=C1c2ccccc2CN1c1ccc(N2CCOCC2)c(S(=O)(=O)Nc2ccc(Cl)cc2)c1 | 0% | . | -7%
O=C1OC2(c3cc(Br)c(O)c(Br)c3Oc3c2cc(Br)c(O)c3Br)c2c(Cl)c(Cl)c(Cl)c(Cl)c21 | -31% | . | -23%
CN(C)S(=O)(=O)n1cc(/C=C(\NC(=O)c2ccccc2Cl)C(=O)N2CCOCC2)c2ccccc21 | -22% | . | 4%
CCOC(=O)c1ccc(N2C(=O)CC(Sc3nnc(C)s3)C2=O)cc1 (stereo not given) | ? | -3% | ?
CCN(CC)CC(=O)Nc1sc(C)c(C)c1C(=O)c1ccc(C)cc1 | 11µM* | -2% | -7%
CCOC(=O)c1nnc(-c2ccccc2)nc1Sc1ccccc1Cl | -12% | -1% | ?
Cc1cc(C(=O)NC2CCCN(Cc3ccccc3F)C2)n[nH]1 (stereo not given) | -10% | . | -7%
O=C(N/N=C/c1cccn1-c1ccc([N+](=O)[O-])cc1)c1cccnc1 | ? | . | 10µM*
Cc1cc(C)n(-c2nc(Nc3ccccc3C)nc(-n3nc(C)cc3C)n2)n1 | 2.8µM* | -5% | 10µM*
CCCN1C2CCCC1CC(NC(=O)c1ccc(OC)cc1)C2 (stereo not given) | -3%[1.91 µM] | . | 2%
Cc1ccc(C)c(-n2c(-c3ccc4c(c3)OCO4)n[nH]c2=S)c1 | 7% | -1% | 0%
Cc1cc(NC(=O)c2ccc3c(c2)OCO3)ccc1NC(=O)c1ccco1 | 19% | 11µM* | -6%
CC(N)=Nc1ccc([N+](=O)[O-])cc1 | -3% | -1% | -3%
O=C(/C=C/c1ccco1)NC(=S)Nc1ccccn1 | 10µM* | -5% | ?
Cc1ccc(OCc2nc(-c3ccc(Cl)cc3)n[nH]2)cc1 | 10% | 3% | -19%
O=C(C[n+]1ccccc1)N/N=C/c1cc(Br)cc(Br)c1O | -38% | . | -22%
Cc1ccc(C)c(NC(=O)CS(=O)(=O)c2cccc3nsnc23)c1 | ? | 0% | -3%
CN(C)c1ccc(-c2nnn(CC(=O)NCc3ccc4c(c3)OCO4)n2)cc1 | 31% | 0% | -12%[10 µM]
Cc1nnc(N/N=C/c2c(Cl)cccc2Cl)n1N | ? | 1% | ?
SMILES | RORgamma inh | KinaseGlo FLuc | VP16 counter
CCOC(=O)C(=N/O)/C(C)=N/NC(=O)C(=O)Nc1cc(Cl)ccc1Cl | 11µM* | . | 22µM*
CCOc1ccc(/C(CCC(=O)O)=N/NC(=S)NCCc2ccccc2)cc1 | 7.9µM* | 2% | ?
CCNC(=O)NC(=O)C(C)N1C(=O)NC(c2ccccc2)(c2ccccc2)C1=O (stereo not given) | 15% | . | -21%
N#CCCn1c(=O)cnc2cnc(N3CCNCC3)nc21 | -9% | 0% | -10%
COC(=O)c1ccc(NC(=S)NC2CC3CCC2C3)cc1 (stereo not given) | 11µM* | 1% | ?
O=C(N/N=C/C1CC=CCC1)c1ccccc1O (stereo not given) | 11µM* | -10% | ?
O=C(O)c1ccc(N2CC3CC(C2)c2cccc(=O)n2C3)c(NC(=S)Nc2ccc(Br)cc2)c1 (stereo not given) | ? | -2% | -7%
CC(C)(C)OC(=O)NCCCC[C@H](NC(=O)c1nc[nH]c1C(=O)N1CCN(C(=O)OC(C)(C)C)CC1)C(=O)OC(C)(C)C | ? | . | 8%
O=C(CCCN1C(=O)/C(=C/c2ccccc2Cl)SC1=S)NNC(=O)c1cccnc1 | 17% | . | -14%
O=C(Nc1cccc(-c2cnc3ccccc3n2)c1)C1CC(=O)N(c2ccccc2)C1 (stereo not given) | ? | . | -13%
Brc1ccc(/C=N/Nc2ccccc2)cc1 | 25% | -4% | 3%
CCOc1ccc(N(CC(=O)NCCSCc2ccccc2)S(C)(=O)=O)cc1 | 34% | . | 3%
CCc1nc(N2CCCC(C)C2)c2oc3ccccc3c2n1 (stereo not given) | -88% | . | 4µM*
O=C(NCc1nc2ccccc2[nH]1)C1=C[C@H](C2CC2)C[C@H](OCc2ccc(CO)cc2)O1 | 13% | . | -1%
COC(=O)c1sccc1NC(=O)CSc1ccc(Cl)cc1 | -6% | 1% | 1%
COc1ccc(/C=C/c2c([N+](=O)[O-])c(=O)n(C)c(=O)n2C)cc1OC | 8% | -6% | 7%
COc1ccc(/C(C)=N/NC(=S)Nc2cc(C)ccc2C)cc1 | 2.8µM* | -2% | 11µM*
S=C(NCc1ccccc1Cl)NC1CCCC1 | 6.3µM* | 1% | 8.9µM*
Cc1noc(C)c1-c1cncnc1N(C)Cc1ccco1 | -21% | . | 0%
COc1ccccc1-c1nnc(NC(=O)C(C)SC2=NCCS2)s1 (stereo not given) | 13µM* | 4% | ?
CCOC(=O)[C@@H]1[C@H]2COc3ccc(Br)cc3[C@@H]2N2C(=O)N(c3ccc(C(F)(F)F)cc3)C(=O)[C@@]12C | -22% | . | -1%
Cn1nnnc1SCc1csc(C2C(C#N)=C(N)OC3=C2C(=O)CCC3)c1 (stereo not given) | 30% | 2% | 15%
Cn1c(NC(=O)c2ccccc2F)c(-c2cccs2)c(=O)c2ccccc21 | 14% | . | ?
O=C(N/N=C/c1ccccc1O)c1ccc2c(c1)OCO2 | 0.56µM* | . | 1.8µM*
CN(CCc1ccccn1)C(=O)Nc1ccc(Cl)cc1 | 8% | -1% | 22%
SMILES | RORgamma inh | KinaseGlo FLuc | VP16 counter
CC(C)(C)C(=O)Nc1ncc(C(F)(F)F)cc1Cl | 31% | 0% | 20%
COC1C[C@@H](O[C@@H]2C(C)C(=O)OC(C)C(C)[C@H](OC(C)=O)C(C)C(=O)[C@@]3(CO3)CC(C)C(OC3OC(C)CC(N(C)C)[C@H]3OC(C)=O)C2C)OC(C)[C@@H]1OC(C)=O (stereo not given in full) | -2% | -3% | -11%
COc1ccc2[nH]c3c(C)c4ccncc4c(C)c3c2c1 | 3.2µM* | . | 4.5µM*
Cc1nn(C)c(C(=O)NNC(=S)Nc2ccc(Cl)cc2)c1[N+](=O)[O-] | 4µM* | 3% | ?
Cc1nn2cc(-c3ccccc3)nc2s1 | 11µM* | -16% | ?
O=C(/C=C/c1ccccc1)NCCSc1ccc(Cl)cc1 | -2% | 2% | 2%
CCOc1ccccc1NC(=S)NCc1ccco1 | 10µM* | 14% | ?
CC(C)(C)Nc1nc(NN)nc(NC(C)(C)C)n1 | 7.1µM* | 7% | 20µM*
O=C(Nc1nc2cc3c(cc2s1)OCO3)C1CC1 | 19% | . | -11%
Cc1ccc(NC(=O)NCc2cccn2C)cc1C | 17% | . | 25%
O=C(NC1=NCCS1)c1sc2cc(Cl)cc(Cl)c2c1Cl | 6.3µM* | -1% | ?
Cc1ccccc1Sc1ncnc2onc(C)c12 | 7.1µM* | -4% | ?
O/N=C/c1ccc2cccc(O)c2n1 | 11µM* | . | ?
CCc1ccc(NC(=O)C/C(C)=N/NC(=O)COc2ccc(C)cc2Br)cc1 | ? | . | -7%
